G9a inh – blocks human histone lysine methyltransferase G9a | Potency, µM (series often up to 102 µM), hits mostly inhibitors | AID 504332 | Q96KQ7 | G9a H3K9 monomethylation, AlphaScreen, 2 h | 8.8% of 350,000 active; also: nearly all actives have a fitted effect of over 75% in size
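Enzyme 20 nM + cpd, 15 min RT; add b-H3K9 pep 500 nM / SAM 20 uM; 2 h RT; anti-H3K9me1 Ab 0.5 ug/mL + SA donor / anti-rabbit acceptor beads 20 ug/mL each, 10 min; AlphaScreen read.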
BAZ2B inh – inhibitors of human BAZ2B bromodomain. Q9UIF8. AlphaScreen BAZ2B-H3K14Ac peptide displacement. Potency, µM (highest dose often 114 µM), hits mostly inhibitors. 4.4% of 360,000 active. AID 504333; also: nearly all actives have a fitted effect of over 60% in size
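Complex of BAZ2B and biotin-H3K14Ac (50 nM apiece) forms over 30 min at RT, then faces library compounds up to 110 uM for another 30 min; AlphaScreen beads added, 20 min dark incubation, luminescence read.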
HP1b binding inh – blocks HP1-beta chromodomain binding to methylated histone tails; Potency, µM (top dose mostly 114 µM), hits mostly inhibitors; P83916; 0.56% of 390,000 active; AlphaScreen HP1-beta / biotin-H3K9me3 peptide binding; AID 540317; also: nearly all actives have a fitted effect of over 70% in size
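AlphaScreen: HP1-beta (50 nM) preformed 30 min with biotin-H3(1-18)K9me3 peptide (50 nM) in PBS pH 7.4, 0.01% Tween-20. Compound added for 30 min at RT, then streptavidin donor/nickel chelate acceptor beads (10 ug/mL) for 30 min.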
JMJD2A Tudor inh – JMJD2A Tudor domain (human) inhibition; AlphaScreen JMJD2A-Tudor / H3K4me3 peptide binding; Potency, µM (highest dose often 114 µM), most hits filed as inhibitors; 4.4% of 390,000 active; AID 504339; also: nearly all actives have a fitted effect of over 50% in size
PLK1 PBD block – inhibitors of human PLK1 polo-box domain binding; Plk1 PBD binding of FITC phosphopeptide, fluorescence polarization; Potency, µM, most hits filed as inhibitors; 2.8% of 360,000 active; AID 720504; also: series mostly up to about 57 µM; nearly all actives have a fitted effect of over 65% in size
Target sequence (P53350 whole entry, looked up, the tested form may be a part): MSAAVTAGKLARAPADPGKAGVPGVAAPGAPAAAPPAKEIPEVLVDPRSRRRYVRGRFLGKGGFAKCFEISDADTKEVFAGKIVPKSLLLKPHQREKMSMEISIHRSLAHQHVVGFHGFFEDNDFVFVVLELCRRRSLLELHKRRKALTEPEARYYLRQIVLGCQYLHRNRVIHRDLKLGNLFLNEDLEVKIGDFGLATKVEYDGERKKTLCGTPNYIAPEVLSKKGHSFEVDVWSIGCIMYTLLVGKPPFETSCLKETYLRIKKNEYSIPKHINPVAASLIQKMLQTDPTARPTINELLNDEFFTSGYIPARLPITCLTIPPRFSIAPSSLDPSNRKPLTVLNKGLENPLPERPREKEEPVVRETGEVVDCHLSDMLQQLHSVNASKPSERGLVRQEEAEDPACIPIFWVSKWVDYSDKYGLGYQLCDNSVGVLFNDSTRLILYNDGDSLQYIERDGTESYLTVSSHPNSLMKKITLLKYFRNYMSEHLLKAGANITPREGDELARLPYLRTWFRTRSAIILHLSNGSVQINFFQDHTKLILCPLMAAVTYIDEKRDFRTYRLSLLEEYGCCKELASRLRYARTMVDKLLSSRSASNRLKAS
Sfp inh – Sfp phosphopantetheinyl transferase inhibition; Biochemical Sfp PPTase activity, qHTS; Potency, µM, usual class: inhibitors; 3.5% of 310,000 active; AID 1490;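 also: the enzyme is Sfp with the accession as filed and its product quenches rhodamine fluorescence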
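After 15 min at room temperature with compound, 15 nM Sfp received 5 uM rhodamine-CoA plus 12.5 uM BHQ-2-ybbR (50 mM Hepes pH 7.6, 10 mM MgCl2). Rate came from the fluorescence difference over 30 min, ex 525/em 598 nm.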
A number is an active result; - = inactive; ? = inconclusive; . = no result given; [ ] = another dose, or the depositor's remark. This is a sample that favours compounds with a hit; in the whole collection about 12% have one here. Calls follow the shape of the dose curve; as a rule, active = well fitted curve in the direction sought with a large enough effect; inconclusive = small, poorly fitted or top-dose-only effect, or another doubt; inactive = no such curve, though single readings can be large; an effect the other way counts as inactive or inconclusive.

SMILES	G9a inh	BAZ2B inh	HP1b binding inh	JMJD2A Tudor inh	PLK1 PBD block	Sfp inh
CC(C(=O)Nc1ccc(S(N)(=O)=O)cc1)N1CCc2ccccc21 (stereo unspecified)	79.4µM	-	-	-	-	-
CCN1C(=O)C(C(=O)c2ccccc2)SC1=S (stereo unspecified)	22µM	56µM	-	56µM	?	20µM
Cc1ccccc1-n1c(C)cc(/C=N/NC(=O)c2ccncc2)c1C	-[2.33 µM]	?	-	-	-	-
NC(=O)NOCc1ccc(Cl)cc1Cl	-	-	-	-[11.4 µM]	27µM	-
COc1cccc(/C=C2\SC(=S)N(CCC(=O)N3CCCCC3CCO)C2=O)c1 (stereo unspecified)	56.2µM	31.6µM	?	?	-	-
CCCc1cc(-c2n[nH]c(=S)n2-c2cccc(C)c2)cs1	3.5µM	?	-	?	?	?
CC(=O)N1CCc2cc(S(=O)(=O)NC(CC(C)C)C(=O)NCCc3ccccc3)ccc21 (stereo unspecified)	-	.	-	-	.	.
COc1ccc(CCNC(=O)CSCC(=O)Nc2ccccc2)cc1OC	.	-	-	-	-	-
O=C(CC1CCCC1)N1CCN(S(=O)(=O)c2cccc(Br)c2)CC1	.	.	.	.	-	.
CCN=C1S/C(=C\c2ccc(-c3cccc(C(=O)O)c3)o2)C(=O)N1CC	40µM	?	-	?	?	20µM
O=C(Nc1nc2ccc(F)cc2s1)c1nc(S(=O)(=O)Cc2ccccc2F)ncc1Cl	-	-	-	-	.	.
O=[N+]([O-])c1cccc(S(=O)(=O)Nc2ccc(-c3ccc(N4CCOCC4)nn3)cc2)c1	45µM	-	-	-	-	.
COc1ccc2[nH]c(C)c(CCNC(=S)Nc3cccc(C)c3)c2c1	45µM	35µM	-	?	-	-
O=C1C2CC=CCC2C(=O)N1c1ccc(N2CCN(c3ccccn3)CC2)c([N+](=O)[O-])c1 (stereo unspecified)	?	8.91µM	-	?	-	-
OC(CON=C1c2ccccc2-c2ccccc21)CN1CCNCC1 (stereo unspecified)	50µM	20µM	?	3.5µM	-	-
COc1ccc(NC(=O)CSC2=Nc3ccccc3C3=NC(CCC(=O)NCc4ccco4)C(=O)N23)cc1 (stereo unspecified)	-	-	-	-	.	.
C#CCOCCOCCOCCNc1nc(N2CCN(C(=O)C([C@@H](C)O)n3cc([C@@H](N)CCCCN)nn3)CC2)nc(N2CCN(C(=O)[C@H](CCCCN)n3cc([C@@H](N)CC(N)=O)nn3)CC2)n1 (stereo partly specified)	.	.	-	79µM	-	.
Cc1ccc(OCCCC(=O)Nc2cc(Cl)ccc2-n2cncn2)cc1	-[2.33 µM]	-	-	-	-	.
O=c1c(-c2ccc(Cl)cc2)nc2cncnc2n1Cc1ccccc1Cl	-[12.7 µM]	.	.	.	.	-
CCCNC(=O)CCNC(=O)c1ccc(C(C)(C)C)cc1	?	-	-	-	-	-
Cc1ccc(S(=O)(=O)N(Cc2cc3ccc(C)cc3[nH]c2=O)c2ccccc2)cc1	-	-	-	-[11.4 µM]	34µM	-
NC(=O)c1sc2nc(-c3ccccc3)c3c(c2c1N)CCCC3	?	?	-	-	?	39.8µM
Cc1ccc(SCC(=O)OCC(=O)NCc2cccs2)cc1C	-	-	-	-	-	.
O=C(CC(=O)c1ccncc1)c1ccccc1	.	.	-	32µM	-	.
O=C1/C(=C/c2cccs2)SC(=S)N1CCC(=O)N1CCCCC1CCO (stereo unspecified)	50.1µM	22.4µM	-	?	-	-
SMILES	G9a inh	BAZ2B inh	HP1b binding inh	JMJD2A Tudor inh	PLK1 PBD block	Sfp inh
Cc1nn(C)cc1/C=N/NC(=S)Nc1ccccc1	?	-	-	?	12µM	25µM
CC(=O)N1c2ccc(S(=O)(=O)Nc3ccc(C)c(C)c3)cc2CC1C (stereo unspecified)	.	.	.	-	.	.
COc1cc(OC)c(OC)cc1/C=N/n1c(C)nc2ccccc2c1=O	-	-	-	-	-	-
O=C1COc2ccc(S(=O)(=O)N3CCCC3)cc2N1	-	-	-	-	-	-
Cc1cc(-c2ccc(S(=O)(=O)Nc3cccc(Cl)c3C)cc2)on1	-	-	-	-	.	.
CC(NS(C)(=O)=O)C(c1cccs1)N1CCN(c2ccc(F)cc2)CC1 (stereo unspecified)	-	-	-	-	-	-
C/C(=N\NC(=O)C(N)=O)c1cccc([N+](=O)[O-])c1	?	?	-	?	-	-
O=C(/C=C/c1ccco1)Nc1ccccc1C(=O)Nc1cccc(C(=O)O)c1	50µM	-	-	-	-	?
O=C(CCC1CCCN(C(=O)c2cncs2)C1)NCc1ccc(F)c(F)c1 (stereo unspecified)	-[12.7 µM]	-	?	25.1µM	29.9µM	-
COc1ccc(C2c3ccc4ccccc4c3Oc3ncn(CCO)c(=N)c32)cc1 (stereo unspecified)	-	?	-	?	-	-
CC1(COc2ccc(CC3SC(=O)NC3=O)cc2)CCCCC1 (stereo unspecified)	-[12.7 µM]	.	.	.	.	-
COc1ccc2[nH]c(C(=O)NCc3ccccc3)cc2c1	.	-	-	-	-	-
CN(C)Cc1ccccc1-c1nc(NCc2cccs2)c2ccccc2n1	-[0.501 µM]	.	.	.	.	-

Screens (PubChem)
